# ± gives the standard deviation.
# Legend:
# Details in all cases: modulator concentration 10 µM
# [1] = system: RAW-Dual (murine macrophage reporter line); assay: NF-kB reporter (SEAP) activity fold change vs agonist alone; higher = enhanced NF-kB activity
# Method in brief: (§1)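 RAW-Dual murine macrophage reporter cells were seeded at 50 000 per well in 384-well plates and pre-incubated 1 hour at 37 °C with compound pin-transferred to 10 μM final. After 1 hour, a PRR agonist was added and cells incubated overnight. Supernatant NF-κB (SEAP, QUANTI-Blue, 620 nm absorbance) and IRF (Lucia luciferase, QUANTI-Luc, luminescence) signals were divided by the mean agonist-only control on the same plate to give fold change. Two replicate plates were averaged, with errors by propagation.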
# [2] = system: RAW-Dual (murine macrophage reporter line); assay: IRF reporter (Lucia luciferase) activity fold change vs agonist alone; higher = enhanced IRF activity
# Method in brief: as §1
# [3] = system: RAW-Dual (murine macrophage reporter line); assay: viability score (confluency relative to resting cells, overnight) (fraction); higher = more viable, active = viable (0.7 or more)
# Method in brief: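 RAW-Dual macrophages in 384-well plates were incubated overnight with compound, final concentration 10 μM. Confluency images from IncuCyte were processed in IncuCyte software into two masks covering all imaged wells. The viability score is each well's confluency relative to resting cells, and a compound met the cutoff when both masks exceeded 70% of resting cells.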
# [4] = agonist: CpG ODN 1826 0.5 ug/mL
Structure (SMILES),"NF-kB reporter [1, 4]",NF-kB reporter ([1]; agonist: LPS 0.1 ug/mL),NF-kB reporter ([1]; agonist: MPLA […]),IRF reporter ([2]; agonist: 3'3'-cGAMP 10 ug/mL),IRF reporter ([2]; agonist: LPS 0.1 ug/mL),IRF reporter ([2]; agonist: MPLA […]),viability score [3]
O=C(NC(=S)Nc1ccccc1C(F)(F)F)c1cccc(I)c1,0.927 ± 0.088,0.989 ± 0.076,0.9 ± 0.066,0.989 ± 0.025,1.24 ± 0.13,1.09 ± 0.14,1.01 (active)
COc1ccc(S(=O)(=O)N(CC(=O)Nc2ccccc2Br)c2ccc(C)cc2)cc1OC,0.735 ± 0.067,0.773 ± 0.076,0.864 ± 0.041,0.858 ± 0.086,1.04 ± 0.11,1.1 ± 0.17,1 (active)
COc1ccc(C(=O)NCc2ccc(OCCN(C)C)cc2)cc1OC.Cl,0.988 ± 0.15,1.05 ± 0.079,0.925 ± 0.059,0.88 ± 0.027,1.21 ± 0.1,1.08 ± 0.085,0.994 (active)
O=C(NCc1ccco1)C(=Cc1ccc(-c2ccccc2Cl)o1)NC(=O)c1ccccc1,0.57 ± 0.044,0.745 ± 0.052,0.791 ± 0.07,0.476 ± 0.022,0.859 ± 0.07,0.942 ± 0.11,0.996 (active)
CN(C)CCOC(=O)COc1ccc(Cl)cc1.Cl,1.11 ± 0.084,1.09 ± 0.088,1.01 ± 0.038,0.882 ± 0.076,0.963 ± 0.043,0.964 ± 0.08,0.999 (active)
CC(=O)N1CCC(C(=O)NCc2cccnc2-c2cnn(C)c2)CC1,1.02 ± 0.11,1.06 ± 0.11,0.903 ± 0.099,1.04 ± 0.095,1.18 ± 0.074,1.15 ± 0.25,0.995 (active)
COc1ccc(N(CC(=O)Nc2ccc3ccccc3c2)S(C)(=O)=O)cc1OC,0.921 ± 0.074,1.06 ± 0.06,0.883 ± 0.054,0.907 ± 0.025,1.43 ± 0.18,1.06 ± 0.14,1.01 (active)
Fc1ccc2ccccc2c1,0.958 ± 0.077,0.979 ± 0.16,1.01 ± 0.13,1.03 ± 0.033,1.12 ± 0.12,1.15 ± 0.18,1.01 (active)
CCC(=O)Nc1ccc(N2CCCCC2)c(Cl)c1,1.1 ± 0.23,1.14 ± 0.091,1.04 ± 0.1,0.773 ± 0.026,1.41 ± 0.18,1.38 ± 0.28,0.992 (active)
CC(C)NCC(O)COc1cccc2[nH]ccc12 (configuration not stated) [Prestw-90],1.59 ± 0.38,0.968 ± 0.068,1.13 ± 0.13,1.01 ± 0.046,1.17 ± 0.13,1.17 ± 0.11,0.985 (active)
CN1[C@@H]2CC[C@H]1C[C@@H](OC(c1ccccc1)c1ccccc1)C2.CS(=O)(=O)O,0.95 ± 0.13,1.19 ± 0.5,1.48 ± 0.23,0.438 ± 0.013,0.934 ± 0.35,1.53 ± 0.15,–
COC(=O)C1=C(C)NC(C)=C(C(=O)O[C@@H]2CCCN(Cc3ccccc3)C2)[C@@H]1c1cccc([N+](=O)[O-])c1 [Prestw-1766],0.317 ± 0.025,0.731 ± 0.069,0.717 ± 0.071,0.412 ± 0.043,1.1 ± 0.14,0.886 ± 0.21,1.07 (active)
COCC(=O)Nc1c(C(=O)Nc2ccc(OC(F)(F)F)cc2)oc2ccccc12,1.26 ± 0.1,1.24 ± 0.098,1.22 ± 0.11,1.58 ± 0.085,1.84 ± 0.17,1.85 ± 0.38,0.922 (active)
CCc1cc(=O)oc2c(C)c(OCC(=O)c3ccc(OC)cc3)ccc12,0.804 ± 0.066,0.837 ± 0.039,1.06 ± 0.11,0.925 ± 0.062,1.45 ± 0.084,1.62 ± 0.14,1.01 (active)

# — the supplement of paper PMC10646978
